This is a sample that favours compounds with a hit; in the whole collection about 2% have one here.
M1 ag parental: counter-screen for M1 agonists: effect in parental CHO-K1 cells; AID 602248; 0.48% of 360,000 active; activation, % at 3 µM; Fluo-8 calcium fluorescence; scaled to maximal ATP response, vehicle zero; in the data active means activation above about 15%;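 further: untransfected CHO-K1 host cells lacking M1 receptor as counterscreen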
CHRM4 antagonist: antagonists of human muscarinic M4 receptor (CHRM4) | CHO-hM4 cells, ACh EC80, Fluo-8 calcium fluorescence | inhibition, % at 3 µM | 0.73% of 360,000 active | AID 624125;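 active means inhibition above its plate's cutoff, the mean inhibition of sample wells plus 3 SD, cut at about 27% in these data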;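 further: 0% = acetylcholine EC80 with DMSO and 100% = DMSO without agonist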
Target sequence (P08173 whole entry, looked up): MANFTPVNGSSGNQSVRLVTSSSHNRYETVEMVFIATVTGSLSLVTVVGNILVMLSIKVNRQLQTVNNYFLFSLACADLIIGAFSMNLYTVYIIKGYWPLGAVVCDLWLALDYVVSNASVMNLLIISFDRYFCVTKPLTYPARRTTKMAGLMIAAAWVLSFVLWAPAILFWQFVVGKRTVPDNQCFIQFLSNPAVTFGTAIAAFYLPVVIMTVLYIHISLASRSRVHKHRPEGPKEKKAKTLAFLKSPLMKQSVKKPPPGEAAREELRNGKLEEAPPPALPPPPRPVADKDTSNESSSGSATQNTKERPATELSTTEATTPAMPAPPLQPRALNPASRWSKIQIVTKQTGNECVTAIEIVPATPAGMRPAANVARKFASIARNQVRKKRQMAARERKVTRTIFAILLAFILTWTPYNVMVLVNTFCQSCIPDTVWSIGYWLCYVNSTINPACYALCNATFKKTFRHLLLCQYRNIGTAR
CHRM4 PAM: CHRM4 positive allosteric modulation; P08173; activation, % at 3 µM; CHO-K1 hM4/Gqi5, Fluo-8 calcium fluorescence, ACh EC20; 0% = ACh EC20, 100% = maximal ACh; 0.4% of 360,000 active;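 active means activation above its plate's cutoff, the mean activation of sample wells plus 3 SD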
CHO-K1 Ca antag: nonselective inhibitor or artifact in parental CHO-K1 cells | AID 602250 | ATP-induced calcium, Fluo-8 fluorescence | inhibition, % at 3 µM | 0.6% of 360,000 active;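 active means inhibition above a per-plate cutoff, the plate's mean sample inhibition plus 3 SD, cut at about 24% in these data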;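 further: 0% = DMSO plus EC80 ATP and 100% = DMSO alone without ATP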
M4 ag: CHRM4 agonism in calcium assay | AID 624127 | P08173 | activation, % at 3 µM | CHO-K1 hM4/Gqi5, Fluo-8 calcium fluorescence; vehicle 0%, full acetylcholine response 100% | 0.14% of 360,000 active;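 active means activation above the run mean over all test wells plus 3 SD, cut at about 32% in these data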;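 further: peak over basal fluorescence ratio per well then scaled between controls; 0% = DMSO wells and 100% = acetylcholine at EC100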
CHO-K1 Ca PAM: M1 PAM counterscreen hit in parental CHO-K1 cells; ATP EC20, Fluo-8 calcium fluorescence; 0% at ATP EC20, 100% at ATP max; activation, % at 3 µM; 0.02% of 360,000 active; AID 602247;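 active means activation above the run cutoff, the mean activation of all test compounds plus 3 SD, cut at about 40% in these data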;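 further: peak over basal fluorescence ratio in a 140 s read after ATP addition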
Starred values were filed as active, the others as inactive.

SMILES	M1 ag parental	CHRM4 antagonist	CHRM4 PAM	CHO-K1 Ca antag	M4 ag	CHO-K1 Ca PAM
COc1ccc(-n2ncc3c(Nc4cccc(C)c4)ncnc32)cc1	0	-13	19*	1	2	10
CCC1CN(S(=O)(=O)c2ccc3c(c2)NC(=O)CC(=O)N3)c2cc(Cl)ccc2O1 (centres undefined)	1	-9	5	-1	3	16
O=C(Nc1nc(-c2cc(F)ccc2F)cs1)c1cccc(N2C(=O)CCC2=O)c1	4	9	-12	32*	22	-22
COc1ccc(CNC(=O)CC[C@H]2O[C@@H](n3ccc(=O)[nH]c3=O)[C@H](O)[C@@H]2O)cc1	2	-4	0	-6	1	9
COc1ccc(NC(=O)COC(=O)C2CC2)c(OC)c1	0	1	6	-7	1	1
CCCC(=O)N1CCCC1(C)C(=O)NCCc1ccccn1 (centres undefined)	0	-2	3	-9	1	4
CC1CCC2(CC1)NC(=O)N(CC(=O)Nc1ccc(F)cc1)C2=O (centres undefined)	0	-7	3	11	1	-2
Cc1ccc(S(=O)(=O)N2C=CC(C(F)(F)F)=NCC2)cc1	0	-14	18*	8	2	-4
CCOC(=O)c1c(C)n(C)c2ccc(OCC(O)CNCCc3ccccc3)cc12 (centres undefined)	12	-3	3	31*	4	4
COc1ccc(S(N)(=O)=O)cc1C(=O)OCCCOc1ccc(F)cc1	18*	0	-4	11	7	2
CCCN1C=CC(=CC=C(C#N)C#N)C=C1	15	17	-11	24*	25	-22
O=C1CCCN2N=C(SCC(=O)Nc3ccc(Cl)cc3)SC2=N1	13	-2	-3	-4	4	6
Cc1ccc(N2CCCn3c2cc(C)c(C#N)c3=O)cc1Cl	0	1	38*	-7	1	18
Cc1ccccc1Nc1nc(N)nc(CSc2nc3ccccc3c(=O)n2C)n1	18*	3	0	29*	9	-2
CCC(C)(C(=O)NC1CCCCC1)N(Cc1cccs1)C(=O)Cc1cccs1 (centres undefined)	0	-2	8	-1	0	9
O=c1c2ccccc2ncn1-c1ccc(Cl)cc1[N+](=O)[O-]	3	-7	1	-18	3	17
CSc1nc2c(c(=O)[nH]1)C(c1ccc(F)cc1)CC(=O)N2 (centres undefined)	3	3	-2	-9	2	18
CC(=O)/C=C(\C)Nc1c(C)n(C)n(-c2ccccc2)c1=O	0	4	-7	-2	0	4
CNc1sc(C(=O)c2ccccc2F)c(N)c1-c1nc2ccccc2s1	0	34*	22	6	3	-6
O=C(Nc1ccc(N2CCN(c3ncccc3C(F)(F)F)CC2)nc1)c1cccs1	11	27*	-51	16	18	-4
CCn1c(COc2ccccc2)nnc1SCC(=O)C(C)(C)C	1	-3	26*	6	4	0
Cc1ccc2cc(CN(Cc3cccs3)Cc3nnnn3CC3CCCO3)c(=O)[nH]c2c1C (centres undefined)	0	-4	9	24*	2	-3
O=C(NCCCNC(=O)c1c(F)cccc1F)c1c(F)cccc1F	0	-9	3	-18	0	19
COc1cccc(CN2CC(C(=O)N3CCCCCC3)CCC2=O)c1 (centres undefined)	1	7	0	-8	1	1
CCC(=O)c1ccc(OCC(=O)NNC(=O)c2cc(C)oc2C)cc1	0	-18	16	-2	0	0
SMILES	M1 ag parental	CHRM4 antagonist	CHRM4 PAM	CHO-K1 Ca antag	M4 ag	CHO-K1 Ca PAM
COc1ccc(N2CCN(CCNC(=O)Nc3ccc(C)c(Cl)c3)CC2)cc1	18*	-2	-4	-12	10	-8
OC1(C#CCCN2CCCCC2)c2ccccc2-c2ccccc21	5	56*	-25	-6	1	-2
NC(=O)c1ccsc1NC(=O)COC(=O)CCOc1ccccc1	17*	13	-19	2	20	-13
C/C(=N/NC(=O)c1cccs1)c1ccc(N2CCOCC2)cc1	0	14	-6	25*	0	-6
CCOC(=O)Cc1csc(SCC(=O)NC2CCC(C)CC2)n1 (centres undefined)	0	-26	20*	10	2	-19
CCC(C)C(CO)NCCCn1cnc2c(OC)ncnc21 (centres undefined)	0	2	-1	-3	2	11
Nc1ccc(-c2c3ccc(=O)cc-3oc3cc(O)ccc23)c(C(=O)O)c1	108*	26	-20	29*	426*	-14
COc1ccc2nc(NC(=O)CN3CCOCC3)sc2c1	0	10	-3	26*	1	-7
COc1ccc(S(=O)(=O)N2CCC(C(=O)N3CCc4ccccc4C3)CC2)cc1	1	-2	18	-7	4	12
Cc1ccc(C)c(C(=O)COC(=O)CN2C(=O)C3C4C=CC(C4)C3C2=O)c1 (centres undefined)	1	-7	-8	-3	3	-9
O=c1[nH]cc(S(=O)(=O)N2CCOCC2)c(=O)[nH]1	1	-21	10	-11	2	24
O=c1nc(SCc2ccccc2Cl)nc(-c2ccc(Cl)cc2)[nH]1	0	-4	-3	-8	0	14
CCCOc1ccc(-c2c(C(=O)N/N=C/c3ccc(OC)cc3)nnn2-c2nonc2N)cc1	0	-4	8	-10	3	16
CC(=O)N1CC2([N+](=O)[O-])CN(C(C)=O)CC([N+](=O)[O-])(C1)C2(C)C	0	-2	20*	-13	0	-5
CN(CCO)c1cc(Sc2nc3ccccc3s2)c2nonc2c1[N+](=O)[O-]	2	93*	-13	9	4	4
Cc1noc(NS(=O)(=O)c2ccc(NC(=O)/C=C/c3ccc(Br)cc3)cc2)c1C	1	-6	16*	-14	0	4
CCC(=O)c1cn(CC(=O)Nc2ccc(C)cc2)c2ccccc12	1	4	-3	-18	1	19
Cn1nccc1-c1ccc(C(=O)NCc2ccc(Cl)cc2)c2occc12	5	3	-10	-2	11	-12
Cc1cc(Cl)ccc1NC(=S)N1CCOCC1	-1	1	13	-3	1	4
Cc1ccc(CN/C=C/C(=O)c2ccc(Br)cc2)cc1	2	-14	17	-26	1	30
COc1cccc(NC(=O)CSc2nnc(Cc3cccn3C)n2-c2ccc(F)cc2)c1	0	-14	10	0	0	-5
Cc1cc(C)c2c3c(oc2n1)C(=O)N(c1cccc(Cl)c1)CC(=O)N3	1	-2	-6	-8	1	15

Screens as filed in PubChem BioAssay.
